Drawing on PubChem BioAssay (NCI), this text covers growth for 40 compounds.

Compounds without any hit were thinned out: in the full panel of roughly 83,000, 20% have a hit.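 Cell lines were cultured in 96-well plates, exposed to a single compound concentration, and assessed for percent growth 48 hours later.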 Values without a mark were called inactive. Calls of active or inactive are those of the source.

The assay deals with HOP-62 NSCLC. As to the kind of experiment: NCI-60 one-dose screen, 48 h (100 = growth as untreated, 0 = no growth, -100 = all killed). The note with it: 10 µM unless noted. As for the experimental part: Growth inhibition of the HOP-62 human Non-Small Cell Lung tumor cell line is measured as a screen for anti-cancer activity. Cells are grown in 96 well plates and exposed to the test compound for 48 hours. Compounds are tested at a single concentration, which is 10^-5 M for most compounds. The reported endpoint is percent growth (GI% or GIPRCNT), where numbers from 0 - 100% represent growth inhibition, and numbers from -100% - 0 represent cell death. For example, a value of 40 represents 60% growth inhibition. A value of 0 means no net growth occurred over the course of the experiment. A value of -40 indicates 40% of cells at the beginning of the experiment died by the end of the experiment. A value of -100 means all cells are dead at the end of the experiment.
NCI-60 Human Tumor Cell Lines Screen was performed using the standard one-dose NCI protocol, which is described in more detail at https://dtp.cancer.gov/discovery_development/nci-60/default.htm.
Compounds with GIPRCNT values below 10 were considered active. Activity score was based on GIPRCNT using the following formula: […]
Score is 0 for GIPRCNT values of 100 or above, 50 for GIPRCNT values of 0, and 100 for GIPRCNT values of -100.
For the compound `COc1ccc(-c2cc(-c3ccc(Nc4nc(Nc5ccc(Cl)cc5)nc(Nc5ccc(Cl)cc5)n4)cc3)no2)cc1`, the growth is 100%.
Consider `NC(=O)[C@@H]1Cc2ccccc2CN1C(=O)c1ccc2c(c1)Cc1ccccc1-2`, for which the growth was 108%.
As for `O=C1C(c2c(O)[nH]c3ncccc23)=Nc2ccccc21`, the figure is 86.8%; as for `Nc1nc(Nc2ccc([N+](=O)[O-])cc2O)nc(C(Cl)(Cl)Cl)n1`, 80%; as for `CCOC(=O)CC1CSC(N/N=C/c2ccc(O)cc2)=N1` (stereo not given), 91%.
Then `CN(C)CCOc1nc2c3cc([N+](=O)[O-])ccc3nn2c2ccccc12`, with 30.2%.
As for `COc1ccc(C(=O)C2OC3=C(C(=O)CC(C)(C)C3)C2c2cccc(Oc3ccccc3)c2)cc1` (stereo not given), the figure is 97%; as for `CO[C@H]1CC(c2ccc[nH]2)=N[C@]12O[C@@H](C)C[C@@H]1CCCCCCCc3ccc([nH]3)[C@H]12`, 14.8%; as for `COc1cc(/C=C/C(=O)c2ccc(-n3cc(CN4CCN(c5cc6c(cc5F)c(=O)c(C(=O)O)cn6C5CC5)CC4)nn3)cc2)cc(OC)c1OC`, 85.4%.
Take `CC(=O)O[C@H]1CC[C@@]2(C)C(=CC[C@@H]3[C@@H]2CC[C@]2(C)C(Cl)=C(c4nc5ccc(Cl)cn5c4NC(C)(C)C)C[C@@H]32)C1`: the growth was 90.8%.
For `O=C(Nc1ccc2[nH]ncc2c1)c1csc(Nc2ccccc2)n1`, the growth was 50.7%.
As for `O=c1c2cccc3c(N4CCOCC4)ccc(c32)c2nc3ccccc3n12`, the figure is 86.4%; as for `Cc1ccc(C2=Nc3c(N)nc(N)nc3NC(c3cccc(Nc4ccnc5cc(C(F)(F)F)ccc45)c3)C2)cc1` (stereo not given), 34.1%; as for `CCCC[N+]1(C)CCN=C1Cc1ccccc1` (stereo not given), 105%.
Then `CCOC(=O)c1c(N)sc2cc(O)ccc12`, with 104%; and `COc1ccccc1NC(=O)n1c(=O)cc(C)c2ccc(O)cc21`, with 102%.
As for `O=C(Nc1ncc(Cc2ccc(Cl)cc2)s1)c1ccc2c(c1)OCCO2`, the figure is 26.8%.
In the case of `c1ccc2[nH]c(-c3ccc(-c4nccc5c4[nH]c4ccccc45)cc3)nc2c1`, the growth is 86.1%.
Then `CCOC(=O)c1c(NC(=S)Nc2ccc([N+](=O)[O-])cc2)sc2c1CCCCC2`, with 102%; and `CC(=O)Cc1nsc(NC(=O)c2cc(-c3cc(Cl)ccc3Cl)oc2C)n1`, with 102%; and `NS(=O)(=O)Oc1cccc(-c2nc3sccn3c2-c2ccccc2)c1`, with 50.2%.
In the case of `CC(C)=CC(=O)C1C(=O)c2ccccc2C1=O`, the growth is 102%.
Then `c1ccc2cc(Cn3cc[n+](Cc4ccc5ccccc5c4)c3)ccc2c1`, with 42.1%; and `CC/C(=C(/c1ccc(Cl)cc1)c1ccc(OCCCN(C)C)cc1)c1ccc(OC)cc1`, with 99.1%.
Then `CC(Cc1cccc2ccccc12)C(N)=O` (stereo not given), with 94.6%.
Then `COc1cc2nc3cc([N+](=O)[O-])ccc3c(NCCCNCCO)c2cc1OC`, with -60.6% (active).
Regarding `Cn1cc(-c2csc(-c3cn(CCO)c4ccc(F)cc34)n2)c2cccnc21`, the growth was 52.6%.
Then `C(=N\Nc1nnc2n1N=C(c1ccccc1)CS2)/c1ccc(OCc2ccccc2)cc1`, with 110%; and `COc1cc(OCc2cccc(-c3ccccc3)c2C)cc(OC)c1CN1CCCCC1C(=O)NCCOCCOCCN` (stereo not given), with 89.8%.
Take `Cc1ccc(NC(=O)c2ccc(Nc3ncnc4c3cnn4-c3cccc(F)c3)cc2)cc1`: the growth is 94.7%.
As for `Cc1ccc(-c2nc(C#N)c(S(=O)(=O)n3nc(C)cc3N)o2)cc1`, the figure is 103%; as for `NCCNc1ccc([N+](=O)[O-])cc1`, 104%; as for `COc1ccc(-c2csc(NC(=O)CSc3nc(C)cc(=O)[nH]3)n2)cc1`, 118%.
Then `Fc1ccc(/C=C/c2cc(/C=C/c3ccc(F)cc3)n(-c3cc(F)cc(F)c3)n2)cc1`, with 96%; and `COc1ccc(S(=O)(=O)NC2c3ccccc3CC2O)cc1OC` (stereo not given), with 102%; and `O=C(O)/C=C\C(=O)Nc1ccc2c(c1)Cc1cc(F)ccc1-2`, with 87.9%.
Then `O=C1OCC2=C1C(c1cccc(F)c1)c1cc3c(cc1N2CCO)CCC3` (stereo not given), with 26.2%; and `O=C1NCCS(=O)(=O)/C1=C\C=C\c1cccc(C(F)(F)F)c1`, with 35.8%; and `O=C(Nc1ncc(Cc2ccccc2Cl)s1)c1ccc2c(c1)OCCO2`, with 28.3%.
In the case of `C#CCOc1cccc(Nc2ncnc3c(NC(=O)CCl)cccc23)c1`, the growth was 95.7%.
